# HTR5A ag ctr – HTR5A agonism, opioid heterodimer counter-screen. P47898. HTR5A agonist assay, luminescence, cell-based. activation, % at 9.3 µM. 340,000 tested, 0.61% active; in the data active = activation mostly above about 9.5%, no sharp cut-off; inactive = mostly below about 7.6%;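 also: 0% = cells with vehicle only and 100% = reference agonist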
# OPRM1-OPRD1 ag – OPRM1-OPRD1 heterodimerization agonism; P35372+P41143; cells, luminescence; activation, % at 9.3 µM; 340,000 tested, 0.3% active; AID 504326; in the data active = activation above about 18%;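 also: 0% = vehicle-treated cells and 100% = reference agonist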
# Target sequence (P35372 whole entry, looked up): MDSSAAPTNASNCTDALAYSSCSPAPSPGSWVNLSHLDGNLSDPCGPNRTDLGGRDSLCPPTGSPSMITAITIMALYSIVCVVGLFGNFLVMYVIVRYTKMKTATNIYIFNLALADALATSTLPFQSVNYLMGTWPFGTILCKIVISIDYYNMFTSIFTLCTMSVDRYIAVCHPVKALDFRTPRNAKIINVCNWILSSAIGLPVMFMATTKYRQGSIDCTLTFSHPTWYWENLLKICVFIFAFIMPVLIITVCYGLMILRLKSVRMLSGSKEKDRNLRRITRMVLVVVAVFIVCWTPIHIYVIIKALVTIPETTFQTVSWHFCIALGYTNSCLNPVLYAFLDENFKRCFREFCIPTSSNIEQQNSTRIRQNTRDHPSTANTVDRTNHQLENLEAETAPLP
# Target sequence (P41143 whole entry, looked up): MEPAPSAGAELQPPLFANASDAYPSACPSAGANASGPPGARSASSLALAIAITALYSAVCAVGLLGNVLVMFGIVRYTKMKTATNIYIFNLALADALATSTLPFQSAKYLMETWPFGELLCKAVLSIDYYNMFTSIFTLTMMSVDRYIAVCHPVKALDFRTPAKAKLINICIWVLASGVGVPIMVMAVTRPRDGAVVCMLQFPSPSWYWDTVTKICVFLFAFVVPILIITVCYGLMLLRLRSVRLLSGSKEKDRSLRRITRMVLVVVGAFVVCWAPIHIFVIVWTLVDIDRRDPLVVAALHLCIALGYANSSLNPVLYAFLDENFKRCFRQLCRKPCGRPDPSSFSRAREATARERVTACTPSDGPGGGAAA
# m5-HT2A agonist – mouse HTR2A agonism via beta-arrestin recruitment. P35363. CHO-K1 mHTR2A beta-arrestin complementation, luminescence; percent of 30 µM serotonin response. activation, % at 7.6 µM. 360,000 tested, 0.66% active;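 active = activation above a run cutoff, the mean activation of all tested compounds plus 3 SD, cut at about 14% in these data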;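 also: 0% = plate median of compound wells and 100% = 30 µM serotonin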
# HTR5A inv ag – HTR5A inverse agonism, opioid heterodimer counter-screen | P47898 | AID 504634 | 340,000 tested, 0.083% active | inhibition, % at 9.3 µM | HTR5A cell line, luminescence; in the data active = inhibition mostly above about 23%, no sharp cut-off; inactive = mostly below about 18%;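 also: 0% = cells with DMSO and 100% = no-cell wells with DMSO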
# OPRM1-OPRD1 inv – inverse agonists of human mu-delta opioid receptor heterodimerization; inhibition, % at 9.3 µM; P35372+P41143; 340,000 tested, 0.21% active; AID 504357; cell-based MOR-DOR heterodimer luminescence, inverse agonism; in the data active = inhibition above about 22%, passing the limit was not always enough;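 also: 0% = cells with DMSO and 100% = wells without cells with DMSO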
# OPRM1 ag – activates human mu opioid receptor in HTR2A counterscreen; shares compounds with m5-HT2A agonist; U2OS OPRM1 beta-arrestin PathHunter, luminescence; DMSO 0%, DAMGO 9.3 µM 100%; activation, % at 9.3 µM; 2,300 tested, 5.3% active; AID 624380;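 active = mean activation above the mean of DMSO-only wells plus 3 SD, cut at about 0.5% in these data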
# m5-HT2A ag conf – confirmation of mouse HTR2A serotonin receptor agonists; CHO-K1 PathHunter beta-arrestin recruitment, luminescence; DMSO 0%, 30 µM serotonin 100%; shares compounds with m5-HT2A agonist; activation, % at 7.6 µM; 2,300 tested, 19% active;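 active = mean activation across triplicates above the hit threshold derived in the original primary screen, cut at about 15% in these data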
# An asterisk follows results filed as active; · = no result shown. Sampled rows, rich in hits. Any-hit rate of the full collection: about 1.6%.
SMILES,HTR5A ag ctr,OPRM1-OPRD1 ag,m5-HT2A agonist,HTR5A inv ag,OPRM1-OPRD1 inv,OPRM1 ag,m5-HT2A ag conf
CC1(/[N+]([O-])=C\c2ccccc2F)CCCCC1=O (stereo not drawn),0,0,16*,-11,2,0,-1
CC(=O)Nc1ccc(NC(=O)COc2cccc3c2OC(C)(C)C3)cc1,4,-2,0,6,13,·,·
COc1ccc(S(=O)(=O)NC(=O)C2(C)CCN2C(=O)CCC2CCCC2)cc1OC (stereo not drawn),·,·,-1,·,·,·,·
COc1cc(CC(=O)N2c3ccccc3N=C(c3ccccc3)C2C(=O)NCc2ccccc2)cc(OC)c1 (stereo not drawn),·,·,8,·,·,·,·
O=C(NCc1ccncc1)c1ccc(S(=O)(=O)Nc2ccccc2)cc1,-4,0,15*,10,1,0,-5
Cc1cccc(C)c1NC(=O)NN=C1CCCCC1,-4,-1,16*,-16,5,-1,-3
Cc1cc(-c2onc(C)c2C(=O)Oc2ccc(Cl)cc2)no1,-3,0,19*,-12,2,0,-4
COc1cccc(CN2CCN(c3ncccn3)CC2)c1OC,12,2,25*,3,-13,-1,81*
O=C(NCc1ccc2c(c1)OCO2)c1nc(S(=O)(=O)Cc2ccccc2)ncc1Cl,2,-5,-2,-6,27,·,·
O=C(NCCCN1CCN(c2cccc(Cl)c2)CC1)c1cccc(N2CCCC2=O)c1,-2,-1,17*,2,7,-1,4
Cc1ccc(-c2csc3ncnc(-n4nnc5ccccc54)c23)cc1C,-3,1,-3,9,-8,·,·
Cc1nn(C)c(C)c1/C=C(\C#N)S(=O)(=O)c1ccc(F)cc1,·,·,-3,·,·,·,·
COCCNc1nc(Nc2ccccc2Cl)c2sccc2n1,·,·,-7,·,·,·,·
O=C(Nc1ccccn1)[C@@H]1CCC(=O)N1C(=O)OCc1ccccc1,7,-1,18*,-20,7,0,-3
COc1ccccc1Cn1c(C)c(C(=O)NCCC#N)sc1=O,·,·,1,·,·,·,·
O=C(Nc1ccc(F)cc1)C(c1ccccc1OC(F)(F)F)N1CCN(C(=O)c2ccco2)CC1 (stereo not drawn),·,·,-1,·,·,·,·
Oc1[nH]c2ccccc2c1N=Nc1ccccc1Cl,-1,-2,-3,4,9,·,·
CC1=C(C(=O)OCc2ccccc2)C(c2ccccc2Br)NC(=O)N1 (stereo not drawn),3,-1,29*,-65,3,0,23*
Cc1cccc(CN2CCN(c3ccccn3)CC2)c1,-7,-1,32*,18,5,-1,92*
COc1ccc(-c2cc(C(=O)N3CCCC3)no2)cc1OC,2,0,22*,-5,3,-1,1
Oc1ccccc1C=NNC(=S)NC1CC2C=CC1C2 (stereo not drawn),·,·,19*,·,·,0,6
COc1ccc(OC)c(-c2cc(C(=O)N3CCN(c4ccccc4)CC3)no2)c1,12,2,27*,-36,-10,-1,-5
COCCC(=O)Nc1ccc2c(c1)CN(C(=O)CCSC)CC2,5,-4,-1,-1,19,·,·
COc1cccc(CNC(=O)[C@@H]2CCCN2C(=O)[C@H]2CCCCN2)c1,·,·,1,·,·,·,·
COc1cc(Cl)c(S(=O)(=O)N2CCOCC2)cc1Cl,2,0,15*,-13,-1,0,-4
SMILES,HTR5A ag ctr,OPRM1-OPRD1 ag,m5-HT2A agonist,HTR5A inv ag,OPRM1-OPRD1 inv,OPRM1 ag,m5-HT2A ag conf
CSc1nc(C)cc(Oc2ccc(=O)n(C)n2)n1,-4,-4,-1,2,20,·,·
CN(C)CCN(C)C1CN(Cc2ccccc2)S(=O)(=O)C1 (stereo not drawn),·,·,0,·,·,·,·
O=C(NCc1ccc2c(c1)OCO2)C1CCC(CNc2c(N3CCCC3)c(=O)c2=O)CC1 (stereo not drawn),2,-2,14*,-6,11,0,-2
CN(C)c1ccc(O)c2c1CC1CC3C(N(C)C)C(=O)C(C(N)=O)=C(O)[C@@]3(O)C(=O)C1=C2O (stereo partly drawn),1,0,1,-21,-1,·,·
CC(C)Sc1cc(N2CCOCC2)nc(-c2ccc(Cl)cc2)n1,3,-3,14*,-7,15,0,9
CC(=NNS(=O)(=O)c1cccc([N+](=O)[O-])c1)c1ccc(-n2ccnc2)cc1,1,-4,15*,-2,14,-1,-5
CCN(CC)c1ccc(N=C2C=CC(=O)C=C2NC(C)=O)cc1,·,·,-3,·,·,·,·
COc1ccc(NC(=O)Cn2nnc(C(=O)NCc3cccs3)c2N)cc1,-3,-2,15*,-3,12,-1,-1
COc1ccc(/C=N/NC(=O)c2ccco2)cc1Cn1nc(C)cc1C,-2,-2,9,-19,12,·,·
Cc1noc(C)c1CN1C(=O)c2cccc([N+](=O)[O-])c2C1=O,2,0,14*,10,1,0,0
Cc1oc(-c2ccc(Cl)cc2)nc1CS(=O)CC(=O)NCCCN1CCCC(C)C1 (stereo not drawn),4,-2,17*,-16,13,0,-2
COc1ccc2c(c1)CC/C2=N\NC(=O)c1ccccc1,5,0,15*,-11,-1,-1,-2
CCOC(=O)N1CCC(N(C(=O)Nc2ccc(Cl)c(Cl)c2)C(C)CC)CC1 (stereo not drawn),-1,3,16*,3,-18,0,-2
O=C(NC1(N2CCOCC2)CC1)c1ccc(Cl)cc1,-1,-3,15*,2,16,-1,-2
O=S1(=O)C[C@H](N2CCCC2)[C@@H](COCc2ccccc2)N1,·,·,2,·,·,·,·
CN(C)CCCn1c(NC(=O)C2CCCCC2)nc2ccccc21,2,0,20*,-15,3,-1,4
C[C@@]12CCC=C[C@H]1[C@H](c1ccc(/C=C/c3ccccc3)cc1F)N(Cc1ccccc1)C2=O,-4,-1,-3,10,5,·,·
CCC(=O)NCc1csc(-c2cccs2)n1,7,-1,39*,-17,3,-1,-2
CCOC(=O)C1(CCOc2ccccc2)CCN(CCCn2cccn2)CC1,7,0,2,-10,1,·,·
CCN(CC)CCN1CCN(c2cncc(-c3ccc4ccccc4c3)n2)CC1,·,·,-3,·,·,·,·
CC(C)NNC(=O)c1ccncc1,3,-1,28*,-40,5,-1,45*
